The values that follow come from PMC4336329 (PLoS ONE, 2015).

Among all 310,000 compounds or so, about 14,000 (4.5%) showed an effect of 50% or more. Effects have a minus sign here. The entries come from a sample that favours strong results as a whole.
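Also: peak tail current of the secondary pulse compared with the same well before compound.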

The target of the assay is human ether-à-go-go-related gene (hERG) potassium channel (human, UniProt Q12809). Briefly: primary screen, population patch clamp on CHO cells stably expressing hERG; higher = less effect of the substance.
Sequence of human ether-à-go-go-related gene (hERG) potassium channel (Q12809 whole entry, looked up): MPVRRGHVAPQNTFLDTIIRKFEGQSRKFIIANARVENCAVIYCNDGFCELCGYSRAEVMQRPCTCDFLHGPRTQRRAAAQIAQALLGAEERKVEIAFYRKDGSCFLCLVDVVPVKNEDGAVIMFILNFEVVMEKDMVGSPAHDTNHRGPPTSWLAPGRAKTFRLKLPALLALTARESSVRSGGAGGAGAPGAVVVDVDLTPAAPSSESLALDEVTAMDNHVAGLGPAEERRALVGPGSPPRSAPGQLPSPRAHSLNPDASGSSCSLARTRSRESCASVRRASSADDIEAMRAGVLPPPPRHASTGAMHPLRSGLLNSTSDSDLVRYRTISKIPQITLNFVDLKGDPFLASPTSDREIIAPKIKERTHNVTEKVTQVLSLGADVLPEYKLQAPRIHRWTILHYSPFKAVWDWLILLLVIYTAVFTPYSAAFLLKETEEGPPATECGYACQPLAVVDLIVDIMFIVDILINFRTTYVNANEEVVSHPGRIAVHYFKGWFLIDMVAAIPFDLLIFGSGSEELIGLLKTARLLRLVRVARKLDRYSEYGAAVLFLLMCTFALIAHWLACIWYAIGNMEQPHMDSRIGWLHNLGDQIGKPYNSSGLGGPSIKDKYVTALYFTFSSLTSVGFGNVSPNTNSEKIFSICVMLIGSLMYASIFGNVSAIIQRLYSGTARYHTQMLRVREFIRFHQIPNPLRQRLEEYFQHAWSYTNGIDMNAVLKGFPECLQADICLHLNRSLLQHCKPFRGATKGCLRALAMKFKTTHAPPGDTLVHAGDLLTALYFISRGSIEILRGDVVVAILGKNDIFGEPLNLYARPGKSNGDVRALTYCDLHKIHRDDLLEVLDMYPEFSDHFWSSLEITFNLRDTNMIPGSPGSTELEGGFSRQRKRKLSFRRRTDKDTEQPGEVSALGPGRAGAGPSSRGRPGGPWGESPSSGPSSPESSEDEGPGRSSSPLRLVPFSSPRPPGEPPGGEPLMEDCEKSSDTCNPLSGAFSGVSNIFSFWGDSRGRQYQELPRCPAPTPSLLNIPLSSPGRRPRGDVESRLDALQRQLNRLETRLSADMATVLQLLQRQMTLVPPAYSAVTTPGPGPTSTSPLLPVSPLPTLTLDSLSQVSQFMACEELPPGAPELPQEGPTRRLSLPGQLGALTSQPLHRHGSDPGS
`CCc1cc2ccc(C)cc2nc1SCC(=O)NNC(=O)c1ccco1`: the “hERG current change (%, negative = inhibition) at 10uM” value is recorded as 12%.
With `C=CCOc1nc2c(c(=O)n(Cc3ccc(Cl)cc3)c(=O)n2C)n1C`, the “hERG current change (%, negative = inhibition) at 10uM” value worked out at -2.66%.
For the compound `O=C1Cc2ccccc2Sc2ccc(O)cc21`, the “hERG current change (%, negative = inhibition) at 10uM” value is given as 16.4%.
In the case of `Br.CCCCCCCCOC(=O)c1c(CSC(=N)N)n(C)c2cc(Br)c(OC(C)=O)cc12`, the “hERG current change (%, negative = inhibition) at 10uM” value is -22.8%.
`COc1ccc(S(=O)(=O)N2CCC(n3cnc4ccccc43)CC2)cc1`: the “hERG current change (%, negative = inhibition) at 10uM” value is -64.9%.
For the compound `c1ccc(-c2ncc(CN3CCN(c4ccccn4)CC3)[nH]2)cc1`, the “hERG current change (%, negative = inhibition) at 10uM” value was -14.1%.
With `CN1CCC(N(C)C(=O)/C=C/c2cn(-c3ccccc3)nc2-c2cccs2)CC1.Cl`, the “hERG current change (%, negative = inhibition) at 10uM” value came to -22.3%.
For `C=CCOC(=O)/C(=C\c1ccccc1)NC(=O)c1ccco1` the value was 1.97%; for `O=C(Nc1cccc([N+](=O)[O-])c1)c1ccc2c(c1)OCCO2`, 11.9%; for `CCOc1ccc(C(=O)CCN2CCCCCC2)cc1.Cl`, -38.4%.
Under `Cc1cc(Cl)ccc1OCCCC(=O)N1CCN(C(=O)c2ccco2)CC1` stands -74.5%.
Turning to `c1ccc(CCCN2CCOCC2)cc1`, the “hERG current change (%, negative = inhibition) at 10uM” value is given as 22.1%.
For `COC(=O)c1ccc(N2C(=O)Nc3ccccc3N2O)cc1`, the “hERG current change (%, negative = inhibition) at 10uM” value came out at 12.5%.
Regarding `O=S(=O)(Nc1ccc(Cl)cc1)c1cccc2cccnc12`, the “hERG current change (%, negative = inhibition) at 10uM” value was 12.8%.
Regarding `CCn1c(CCNC(=O)c2cccs2)nnc1SCC(=O)Nc1ccc(Cl)cc1`, the “hERG current change (%, negative = inhibition) at 10uM” value is recorded as -49.7%.
Turning to `COC(=O)CCCC(=O)N1CCC(CO)(CCc2ccccc2)CC1`, the “hERG current change (%, negative = inhibition) at 10uM” value was determined as -23.8%.
Consider `CCOCc1nnc(NC(=O)c2cc(C(=O)OC)cc([N+](=O)[O-])c2)s1`, for which the “hERG current change (%, negative = inhibition) at 10uM” value was found to be 21.3%.
Under `Cc1cccc(C)c1-n1nnnc1S(=O)(=O)Cc1ccccc1Cl` stands -18.2%.
Regarding `Fc1ccc(NC(=S)NCCc2ccccn2)cc1`, the “hERG current change (%, negative = inhibition) at 10uM” value was 7.88%.
With `COc1ccc(/C=N\Nc2ncc(F)c(N3CCOCC3)n2)cc1OC`, the “hERG current change (%, negative = inhibition) at 10uM” value was -31.1%.
Under `Cc1ccc(Cl)cc1N1CCN(C(=O)C2(S(=O)(=O)c3ccc(Cl)cc3)CC2)CC1` stands -6.38%; under `Cl.c1ccc2c(N3CCNCC3)nsc2c1`, -5.8%; under `C=CCc1ccccc1OCC(O)CN1CCN(CCN2C(=O)c3cccc4cccc(c34)C2=O)CC1.Cl` (centres unmarked), -57.8%.
Regarding `O=C1CN(C(=O)c2cccc(F)c2)C(c2ccc(F)cc2)c2cc(F)ccc2N1` (centres unmarked), the “hERG current change (%, negative = inhibition) at 10uM” value came out at -15.4%.
For the compound `COc1ccc(OCc2cc(C(=O)NCc3nc(C)cs3)no2)c(Cl)c1`, the “hERG current change (%, negative = inhibition) at 10uM” value was -17.2%.
As for `Nc1ncn[nH]1`, the “hERG current change (%, negative = inhibition) at 10uM” value is given as 13.5%.
As for `COCc1nc2ccccc2n1CCc1ccccc1`, the “hERG current change (%, negative = inhibition) at 10uM” value stood at -33.6%.
In the case of `Cc1cc(C)nc(SCc2nnc(SCC(N)=O)n2Cc2ccco2)n1`, the “hERG current change (%, negative = inhibition) at 10uM” value was -7.19%.
For `O=C(COC(=O)c1cccnc1Cl)Nc1cc(S(=O)(=O)N2CCCCC2)ccc1Cl` the value was -18.9%.
Take `COc1ccc(CN2CCN(CCCc3ccccc3)C(CCO)C2)c(OC)c1` (centres unmarked): the “hERG current change (%, negative = inhibition) at 10uM” value was -72.9%.
Under `Cc1cccc(CN2CCN(CCCc3ccccc3)CC2)c1.O=C(O)C(=O)O` stands -75.4%; under `CCCOC(=O)c1ccc(NC(=O)C(=O)NCC2CCCO2)cc1` (centres unmarked), 4.7%; under `COc1cc(CNC2CCCC2)cc(Cl)c1OCc1ccccc1Cl.Cl`, -30%.
Under `Cn1ccc(-c2ccccc2)c(C#N)c1=O` stands 3.34%; under `CCCCCc1cc(=O)oc2c(C(CCN(CC)CC)c3ccc(OC)cc3)c(OC)cc(OC)c12` (centres unmarked), -55.2%; under `CCN(CC(=O)NCc1cccs1)C(=O)c1ccc(S(=O)(=O)Nc2ccccc2)cc1`, -15.6%.
Turning to `CC1(CCC(=O)N2CCCC(N3CCN(c4cccc(C(F)(F)F)c4)CC3)C2)CC1` (centres unmarked), the “hERG current change (%, negative = inhibition) at 10uM” value is reported as -61.5%.
Turning to `Cc1cccn2c(CNCC3OCCc4ccccc43)c(C(=O)N3CCCCC3)nc12` (centres unmarked), the “hERG current change (%, negative = inhibition) at 10uM” value is recorded as -19.5%.
As to `COc1ccc(OCC(O)CN2CC(C)OC(C)C2)cc1.Cl` (centres unmarked), the “hERG current change (%, negative = inhibition) at 10uM” value is 17.5%.
Under `O=S(=O)(Cc1ccccc1)N1CCC(N2CCN(c3ccccc3)CC2)CC1` stands -22.7%; under `CC1=C(C(=O)Nc2ccccn2)C(c2ccccc2Cl)NC(=S)N1` (centres unmarked), 10.1%.
Under `Cc1ccc(-c2nc(CN3CCCC(C(=O)N4CCOCC4)C3)c(C)o2)cc1` (centres unmarked) stands -37.5%; under `O=C(NCc1ccco1)C1CCN(S(=O)(=O)Cc2ccccc2)CC1`, -5.29%.
Take `COCCn1c(-c2ccc(Cl)cc2Cl)nc2c(c(=O)c3ccccc3n2C)c1=O`: the “hERG current change (%, negative = inhibition) at 10uM” value is -8.66%.
